# Results reported in PubChem BioAssay (NCATS).
# Records with an inconclusive call do not appear. The source made the active and inactive calls. Unless noted, calls follow the shape of the dose curve; as a rule, active = well fitted curve in the direction sought with a large enough effect; inconclusive = small, poorly fitted or top-dose-only effect, or another doubt; inactive = no such curve, though single readings can be large; an effect the other way counts as inactive or inconclusive.
# How the values were obtained:
# [1] = molecular target: Glucocorticoid receptor (Homo sapiens) (UniProt P04150); experiment: qHTS assay for small molecule antagonists of glucocorticoid receptor signaling (AID 588533; active = well fitted inhibition curve with a large enough effect in the signal ratio, with a control signal flat, not every such curve was filed as active; the % refers to the signal ratio;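 also: cells stimulated with 2 nM dexamethasone as agonist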; also: potency is read from the fitted curve at half-maximal effect)
# In short: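 Antagonist-mode qHTS: compound titrations added to GRE-bla HeLa cells, then dexamethasone 2 nM final; 18 h, 37 C. CCF4 FRET fluorescence normalized to dexamethasone and DMSO; IC50 from Hill fit.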
# [2] = molecular target: Peroxisome proliferator-activated receptor delta (Homo sapiens) (UniProt Q03181); experiment: qHTS assay for small molecule agonists of peroxisome proliferator-activated receptor delta signaling (AID 588534; calls by dose curve;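 also: 0% = DMSO basal wells and 100% = positive control agonist at 10 µM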)
# In short: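 Titration series tested in agonist mode on beta-lactamase reporter cells; 18 hrs at 37 C after a 5 hr pre-incubation. Readout: CCF4 fluorescence, 2 hrs RT. Hill equation gives EC50 and maximal response.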
# [3] = qHTS assay for small molecule antagonists of peroxisome proliferator-activated receptor delta signaling (AID 588535; active = well fitted inhibition curve with a large enough effect in the signal ratio, with a control signal flat, not every such curve was filed as active; the % refers to the signal ratio; also: potency is read from the fitted curve at half-maximal effect;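 as to max response: cells co-treated with a PPAR-delta agonist as stimulator during compound exposure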); conditions: HEK293T PPARd-UAS-bla, beta-lactamase FRET ratio, 18 h; 460 nm channel
# In short: (§1)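 Compounds tested in titration on PPAR-delta-UAS-bla HEK293T cells grown in charcoal/dextran-stripped serum (2%); beta-lactamase activity read via CCF4 emission at 460 and 530 nm.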
# [4] = molecular target: Peroxisome proliferator-activated receptor delta (Homo sapiens) (UniProt Q03181); experiment: as above
# In short: as §1
# [5] = molecular target: Peroxisome proliferator-activated receptor gamma (Homo sapiens) (UniProt P37231); experiment: qHTS assay for small molecule agonists of peroxisome proliferator-activated receptor gamma signaling (AID 588536; active = well fitted curve in the direction sought with a large enough effect in the signal ratio, with a control signal flat, not every such curve was filed as active; the % refers to the signal ratio;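 also: 0% = DMSO basal wells and 100% = rosiglitazone at 2 µM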)
# In short: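 This is an agonist-mode beta-lactamase reporter assay in HEK293 PPAR-gamma-UAS-bla cells with 1% charcoal/dextran FBS. Compound titrations ran 16 h at 37 C before CCF4 detection. EC50 and efficacy are Hill fits scaled to 2 uM rosiglitazone (100%) and DMSO basal.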
# [6] = molecular target: Peroxisome proliferator-activated receptor gamma (Homo sapiens) (UniProt P37231); experiment: qHTS assay for small molecule antagonists of peroxisome proliferator-activated receptor gamma signaling (AID 588537; active = well fitted inhibition curve with a large enough effect in the signal ratio, with a control signal flat, not every such curve was filed as active; the % refers to the signal ratio;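 also: reporter cells co-stimulated with 50 nM rosiglitazone agonist during compound treatment; % of control where 0% means no effect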)
# In short: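 HEK293 cells, PPAR-gamma-UAS-bla, 3000/well. Pre-incubation 6-6.5 h, 37 C. Compound titration with rosiglitazone 50 nM final, 16 h. CCF4 dye, 2 h RT, dual-emission fluorescence.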
# [7] = molecular target: Vitamin D3 receptor (Homo sapiens) (UniProt P11473); experiment: qHTS assay for small molecule antagonists of vitamin D receptor signaling (AID 588541; calls by dose curve;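 also: receptor activated by calcitriol during compound treatment; series mostly up to about 77 µM; % is scaled to controls: 0 for no effect and ±100 for the full control effect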)
# In short: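 VDR-UAS-bla HEK293T cells (2000/well, 2% charcoal-stripped FBS) were treated with titrated compounds plus 1-alpha,25-dihydroxyvitamin D3 (50 nM or 3 nM final) for 16 h at 37 C. CCF4 beta-lactamase fluorescence was read; Hill fits gave IC50.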
# [8] = molecular target: Vitamin D3 receptor (Homo sapiens) (UniProt P11473); experiment: qHTS assay for small molecule agonists of vitamin D receptor signaling (AID 588543; calls by dose curve;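 also: 0% = DMSO basal and 100% = reference agonist control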)
# In short: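 VDR-UAS-bla HEK293T cells, 2000/well, 2% charcoal-stripped FBS; compound titration 16 h at 37 C; CCF4 beta-lactamase ratio read. Normalized to 50 nM 1-alpha,25-dihydroxyvitamin D3 (100%) and DMSO; Hill fit gives EC50, efficacy.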
# [9] = molecular target: Retinoic acid receptor RXR-alpha (Homo sapiens) (UniProt P19793); experiment: qHTS assay for small molecule agonists of retinoid X receptor alpha signaling (AID 588544; calls by dose curve;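 also: 0% = DMSO basal wells and 100% = reference agonist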)
# [10] = molecular target: Thyroid hormone receptor beta (Homo sapiens) (UniProt P10828); experiment: qHTS assay for small molecule agonists of thyroid hormone receptor beta signaling (AID 588545; calls by dose curve;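 also: 0% = DMSO only and 100% = 10 nM T3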)
# In short: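 TR-UAS-bla-GripTite HEK 293 cells in medium with 2% charcoal/dextran FBS, 0.1 mM NEAA and 1 mM sodium pyruvate were treated with titrated compounds for 18 hrs at 37 C. Beta-lactamase reporter was read with CCF4 dye (ex 405, em 460/530 nm); EC50 from Hill fits.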
# [11] = qHTS assay for small molecule antagonists of retinoid X receptor alpha signaling (AID 588546; active = well fitted inhibition curve with a large enough effect in the signal ratio, with a control signal flat, not every such curve was filed as active; the % refers to the signal ratio;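 also: cells stimulated with 9-cis-retinoic acid as agonist; % is scaled to controls: 0 for no effect and ±100 for the full control effect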); conditions: HEK293T RXRa-UAS-bla, beta-lactamase ratio, antagonist mode; measured here: W530 green channel, cytotoxicity proxy
# In short: (§2)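 Beta-lactamase reporter inhibition, read as CCF4 fluorescence ratio (ex 405, em 460/530 nm) after 2 h at RT. HEK293T UAS-bla cells, 2500/well, were stimulated with 9-cis-RA at 500 or 100 nM final alongside test compound for 18 h at 37 C.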
# [12] = molecular target: Retinoic acid receptor RXR-alpha (Homo sapiens) (UniProt P19793); experiment: as above; conditions: HEK293T RXRa-UAS-bla, beta-lactamase ratio, antagonist mode
# In short: as §2
# [13] = molecular target: Thyroid hormone receptor beta (Homo sapiens) (UniProt P10828); experiment: qHTS assay for small molecule antagonists of thyroid hormone receptor beta signaling (AID 588547; active = well fitted inhibition curve with a large enough effect in the signal ratio, with a control signal flat, not every such curve was filed as active; the % refers to the signal ratio;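 also: cells stimulated with 0.4 nM T3 agonist during compound exposure; series mostly up to about 77 µM; % is scaled to controls: 0 for no effect and ±100 for the full control effect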); conditions: TR-UAS-bla HEK293, beta-lactamase ratio, antagonist mode, 18 h
# In short: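 TR-UAS-bla GripTite HEK293 cells in 2% charcoal/dextran FBS medium were preincubated 4 h at 37 C, given compound (0.59 nM to 92 uM) plus 0.4 nM T3 (final) for 18 h, then CCF4 for 2 h at RT; Hill fit gave IC50.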
# [14] = qHTS assay for small molecule activators of the p53 signaling pathway (AID 651743; active = well fitted activation curve with a large enough effect in the signal ratio, not every such curve was filed as active; the % refers to the signal ratio; also: series mostly up to about 92 µM; % of control where 0% means no effect); conditions: HCT-116 p53RE-bla, beta-lactamase FRET ratio, 16 h; activation: stronger effect = higher value
# In short: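 Here HCT-116 cells with an integrated p53-responsive beta-lactamase gene were incubated with compounds (16 hours, 37 C) after a 5-hour plating period; beta-lactamase activity was detected as fluorescence intensity via B/G FRET substrate.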
# [15] = qHTS assay for small molecule activators of the nuclear factor-kappa B (NF-kB) signaling pathway (AID 651749; active = well fitted activation curve with a large enough effect in the signal ratio; the % refers to the signal ratio; also: series mostly up to about 77 µM; % of control where 0% means no effect); conditions: NF-kB-bla ME-180 cells, beta-lactamase FRET ratio, 16 h; activation: stronger effect = higher value
# In short: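 Beta-lactamase reporter expression, controlled by NF-kB response elements in ME-180 cells, was quantified fluorometrically via FRET disruption; cells at 2,000/well had been incubated with 23 nL test compound for 16 hr.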
# [16] = qHTS assay for environmental chemicals that activate the Aryl hydrocarbon Receptor (AhR) signaling pathway (AID 651777); conditions: 1A2-DRE human hepatoma cells, luciferase, 24 h; activation: stronger effect = higher value; also: % of control where 0% means no effect; nearly all actives have a fitted effect of over 15% in size
# In short: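 Concentration–response screening used 1,200 1A2-DRE cells per well, 24 hr compound exposure (37 C, 5% CO2), and One-Glo luminescence as the AhR-driven CYP1A2 reporter signal.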
# [17] = molecular target: Peroxisome proliferator-activated receptor alpha (Homo sapiens) (UniProt Q07869); experiment: qHTS assay for small molecule agonists of the peroxisome proliferator-activated receptor alpha (PPARalpha) signaling pathway (AID 651778); conditions: PathHunter PPARalpha complementation, chemiluminescence, 6 h; max response: stronger effect = higher value; also: % of control where 0% means no effect
# In short: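 Cells plated at 2,000/well and held overnight at 37 C, 5% CO2, then compound added by pin tool for 6 hr; after PathHunter detection reagent and 60 min at room temperature, chemiluminescence from enzyme complementation was read.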
# [18] = qHTS assay for small molecule agonists of the antioxidant response element (ARE) signaling pathway measured by Nrf2-dependant transcriptional activity (AID 720636; active = well fitted curve in the direction sought with a large enough effect in the repeat runs; an effect the other way counts as inactive or inconclusive; also: potency is read from the fitted curve at half-maximal effect; as to activation: % of control where 0% means no effect)
# In short: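 Attachment 6 hr at 37 C, then compound versus DMSO vehicle for 16 hr in ARE-luc HepG2 cells (1% dialyzed FBS); luminescence recorded 30 min after ONE-Glo addition at room temperature.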
# [19] = qHTS assay for small molecule agonists of the antioxidant response element (ARE) signaling pathway measured by Nrf2-dependant transcriptional activity - cell viability counter screen (AID 720653; active = well fitted curve in the direction sought with a large enough effect in the repeat runs; an effect the other way counts as inactive or inconclusive; also: potency is read from the fitted curve at half-maximal effect; as to max response: % is scaled to controls: 0 for no effect and ±100 for the full control effect); conditions: ARE-bla HepG2 viability, CellTiter-Glo ATP luminescence, 16 h; max response: stronger effect = lower value
# In short: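 ARE-bla HepG2 cells (2,000/well) rested 5 hrs at 37C/5% CO2, then exposed to compounds in DMSO for 16 hrs. Viability was read in the same wells as intracellular ATP by luminescence, 30 min at room temperature after reagent addition.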
# [20] = qHTS assay for cell viability of HEK293 cells (AID 743288); conditions: ATP luminescence (CellTiter-Glo), 18 h; max response: stronger effect = lower value; also: nearly all actives have a fitted effect of over 50% in size; also: potency is read from the fitted curve at half-maximal effect
# In short: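 Steps: plate 2,000 parental HEK293 cells per well; incubate ≥5 h, 37 C; add compounds in DMSO; incubate 18 h, 37 C; add CellTiter-Glo; wait 30 min at room temperature; read luminescence.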
# [21] = qHTS assay for cell viability of the p53RE-bla HCT-116 cell line (AID 743292); also: nearly all actives have a fitted effect of over 55% in size; also: potency is read from the fitted curve at half-maximal effect
# In short: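 Compound-exposed HCT-116 (p53RE-bla) cells, 4,000 per well, were kept 16 h at 37 C following a 5 h preincubation. Cell number was estimated from total ATP by CellTiter-Glo luminescence read after 30 min at room temperature.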
# [22] = qHTS assay for small molecule activators of the human pregnane X receptor (PXR) signaling pathway (AID 720659; call rule not given here; also: 0% is about no effect)
# [23] = molecular target: Glucocorticoid receptor (Homo sapiens) (UniProt P04150); experiment: qHTS assay for small molecule agonists of glucocorticoid receptor signaling (AID 588532; active = well fitted curve in the direction sought with a large enough effect in the signal ratio, with a control signal flat; the % refers to the signal ratio;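 also: 100% = dexamethasone at 0.1 µM and 0% = DMSO only wells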); conditions: HeLa MMTV-bla, beta-lactamase ratio, agonist, 18 h; activation: stronger effect = higher value, percent of dexamethasone control, DMSO zero
# In short: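 Titration series, up to 92 uM, applied to GRE-bla HeLa cells for 18 h at 37 C. Detection by CCF4 FRET substrate after 2 h at RT.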
# [24] = qHTS assay for small molecule agonists of the antioxidant response element (ARE) signaling pathway (AID 651741; active = well fitted activation curve with a large enough effect in the signal ratio; the % refers to the signal ratio; also: potency is read from the fitted curve at half-maximal effect; as to activation: % of control where 0% means no effect)
# In short: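 Beta-lactamase reporter expression driven by the antioxidant response element in HepG2 cells was detected by fluorescence with LiveBLAzer B/G FRET substrate (2 h, room temperature) following 16 h compound treatment at 37 C.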
# [25] = molecular target: Nuclear receptor subfamily 1 group I member 2 (Rattus norvegicus) (UniProt Q9R1A7); experiment: qHTS assay for small molecule activators of the rat pregnane X receptor (rPXR) signaling pathway (AID 651751; call rule not given here; also: 0% is about no effect); conditions: rPXR reporter cells, luciferase (One-Glo), 24 h
# Nuclear receptor subfamily 1 group I member 2 (Rattus norvegicus), sequence (Q9R1A7 whole entry, looked up): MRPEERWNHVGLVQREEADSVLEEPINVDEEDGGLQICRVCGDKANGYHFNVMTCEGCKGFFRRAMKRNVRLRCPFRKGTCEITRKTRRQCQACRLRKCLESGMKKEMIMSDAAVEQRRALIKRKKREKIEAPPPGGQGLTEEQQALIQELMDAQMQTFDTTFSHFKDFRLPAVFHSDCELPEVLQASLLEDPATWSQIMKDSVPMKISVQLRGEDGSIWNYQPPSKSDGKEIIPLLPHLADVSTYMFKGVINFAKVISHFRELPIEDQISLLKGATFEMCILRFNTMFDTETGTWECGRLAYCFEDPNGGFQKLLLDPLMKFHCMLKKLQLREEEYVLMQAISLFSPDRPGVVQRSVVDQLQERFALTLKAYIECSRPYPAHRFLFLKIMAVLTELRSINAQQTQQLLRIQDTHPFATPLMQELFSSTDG
# Glucocorticoid receptor (Homo sapiens), sequence (P04150 whole entry, looked up): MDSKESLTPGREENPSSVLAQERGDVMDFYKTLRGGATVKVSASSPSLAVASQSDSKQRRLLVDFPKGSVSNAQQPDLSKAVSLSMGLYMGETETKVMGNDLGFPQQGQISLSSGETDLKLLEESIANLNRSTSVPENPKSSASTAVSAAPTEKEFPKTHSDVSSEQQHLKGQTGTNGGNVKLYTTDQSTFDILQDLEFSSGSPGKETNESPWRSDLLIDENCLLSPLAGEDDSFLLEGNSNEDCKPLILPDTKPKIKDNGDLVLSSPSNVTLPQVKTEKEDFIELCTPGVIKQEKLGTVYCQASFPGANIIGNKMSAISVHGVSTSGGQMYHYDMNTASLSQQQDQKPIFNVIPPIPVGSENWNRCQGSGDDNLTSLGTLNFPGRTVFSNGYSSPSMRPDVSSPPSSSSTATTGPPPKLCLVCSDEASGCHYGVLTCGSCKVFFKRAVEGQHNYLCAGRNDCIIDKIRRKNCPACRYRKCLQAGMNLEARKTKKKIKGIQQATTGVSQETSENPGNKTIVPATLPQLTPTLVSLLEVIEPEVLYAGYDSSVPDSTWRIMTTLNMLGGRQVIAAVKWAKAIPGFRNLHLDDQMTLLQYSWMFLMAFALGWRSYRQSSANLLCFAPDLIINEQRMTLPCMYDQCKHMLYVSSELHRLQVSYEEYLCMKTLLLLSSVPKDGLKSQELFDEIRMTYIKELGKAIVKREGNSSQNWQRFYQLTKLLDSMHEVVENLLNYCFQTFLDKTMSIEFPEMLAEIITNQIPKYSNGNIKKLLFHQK
# Peroxisome proliferator-activated receptor gamma (Homo sapiens), sequence (P37231 whole entry, looked up): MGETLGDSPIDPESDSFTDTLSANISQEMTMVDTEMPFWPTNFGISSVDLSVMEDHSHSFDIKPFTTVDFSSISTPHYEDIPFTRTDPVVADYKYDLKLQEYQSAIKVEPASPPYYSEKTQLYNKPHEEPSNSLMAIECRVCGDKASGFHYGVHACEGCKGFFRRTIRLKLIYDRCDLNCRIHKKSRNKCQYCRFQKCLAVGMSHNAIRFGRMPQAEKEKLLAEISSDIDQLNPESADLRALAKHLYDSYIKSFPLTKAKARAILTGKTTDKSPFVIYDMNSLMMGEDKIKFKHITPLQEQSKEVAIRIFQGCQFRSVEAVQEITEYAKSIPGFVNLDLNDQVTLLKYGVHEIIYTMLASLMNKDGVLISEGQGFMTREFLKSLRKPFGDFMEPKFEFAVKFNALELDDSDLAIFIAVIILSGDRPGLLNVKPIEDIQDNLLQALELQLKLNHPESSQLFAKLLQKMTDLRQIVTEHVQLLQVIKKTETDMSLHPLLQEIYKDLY
# Vitamin D3 receptor (Homo sapiens), sequence (P11473 whole entry, looked up): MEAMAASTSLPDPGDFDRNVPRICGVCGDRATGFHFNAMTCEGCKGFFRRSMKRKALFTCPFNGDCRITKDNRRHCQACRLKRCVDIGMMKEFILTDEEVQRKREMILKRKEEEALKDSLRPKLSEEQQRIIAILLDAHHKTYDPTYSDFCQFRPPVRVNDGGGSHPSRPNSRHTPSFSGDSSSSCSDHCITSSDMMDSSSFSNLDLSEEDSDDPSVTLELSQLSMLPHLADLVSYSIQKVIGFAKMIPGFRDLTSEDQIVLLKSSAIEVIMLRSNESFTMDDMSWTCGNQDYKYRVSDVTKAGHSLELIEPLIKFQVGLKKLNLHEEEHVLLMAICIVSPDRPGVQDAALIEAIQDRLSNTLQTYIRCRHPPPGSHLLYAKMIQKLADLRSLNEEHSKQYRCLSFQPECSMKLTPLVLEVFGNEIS
# Thyroid hormone receptor beta (Homo sapiens), sequence (P10828 whole entry, looked up): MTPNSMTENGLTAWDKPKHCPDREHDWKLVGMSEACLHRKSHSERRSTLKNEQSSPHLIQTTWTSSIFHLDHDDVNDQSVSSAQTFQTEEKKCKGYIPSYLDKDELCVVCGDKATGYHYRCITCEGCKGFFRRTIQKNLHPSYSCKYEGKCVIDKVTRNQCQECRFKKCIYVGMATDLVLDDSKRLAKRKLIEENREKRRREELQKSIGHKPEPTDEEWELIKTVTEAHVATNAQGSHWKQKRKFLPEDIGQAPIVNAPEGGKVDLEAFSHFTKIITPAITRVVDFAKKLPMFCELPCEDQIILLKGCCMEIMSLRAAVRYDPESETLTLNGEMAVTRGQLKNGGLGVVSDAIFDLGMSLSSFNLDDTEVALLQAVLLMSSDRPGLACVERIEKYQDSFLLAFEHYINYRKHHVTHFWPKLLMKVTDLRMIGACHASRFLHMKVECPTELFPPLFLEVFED
# Peroxisome proliferator-activated receptor delta (Homo sapiens), sequence (Q03181 whole entry, looked up): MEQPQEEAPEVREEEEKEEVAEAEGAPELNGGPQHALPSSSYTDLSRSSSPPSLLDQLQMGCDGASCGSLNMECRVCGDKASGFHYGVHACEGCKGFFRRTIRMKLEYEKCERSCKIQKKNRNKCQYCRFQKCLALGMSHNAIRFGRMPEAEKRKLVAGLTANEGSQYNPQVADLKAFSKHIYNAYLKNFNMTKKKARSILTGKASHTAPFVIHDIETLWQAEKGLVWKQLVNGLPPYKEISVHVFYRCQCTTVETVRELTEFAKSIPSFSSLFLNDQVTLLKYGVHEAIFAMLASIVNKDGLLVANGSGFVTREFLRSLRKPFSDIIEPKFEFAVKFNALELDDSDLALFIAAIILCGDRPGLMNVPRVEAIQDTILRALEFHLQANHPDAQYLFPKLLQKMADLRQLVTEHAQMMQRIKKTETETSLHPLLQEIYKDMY
# Retinoic acid receptor RXR-alpha (Homo sapiens), sequence (P19793 whole entry, looked up): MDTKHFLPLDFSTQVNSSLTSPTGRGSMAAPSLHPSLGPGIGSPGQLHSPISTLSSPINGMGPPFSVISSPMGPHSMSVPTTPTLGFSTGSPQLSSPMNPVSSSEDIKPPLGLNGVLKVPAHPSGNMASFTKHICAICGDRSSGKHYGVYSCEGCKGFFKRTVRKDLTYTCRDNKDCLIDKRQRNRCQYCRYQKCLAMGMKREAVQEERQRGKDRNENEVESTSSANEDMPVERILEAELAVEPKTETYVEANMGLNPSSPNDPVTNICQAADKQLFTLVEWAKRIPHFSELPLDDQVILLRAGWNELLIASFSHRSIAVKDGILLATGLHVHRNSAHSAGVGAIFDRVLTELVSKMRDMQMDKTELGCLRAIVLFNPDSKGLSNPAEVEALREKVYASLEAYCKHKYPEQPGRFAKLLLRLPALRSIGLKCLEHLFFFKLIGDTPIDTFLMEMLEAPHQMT
# Peroxisome proliferator-activated receptor alpha (Homo sapiens), sequence (Q07869 whole entry, looked up): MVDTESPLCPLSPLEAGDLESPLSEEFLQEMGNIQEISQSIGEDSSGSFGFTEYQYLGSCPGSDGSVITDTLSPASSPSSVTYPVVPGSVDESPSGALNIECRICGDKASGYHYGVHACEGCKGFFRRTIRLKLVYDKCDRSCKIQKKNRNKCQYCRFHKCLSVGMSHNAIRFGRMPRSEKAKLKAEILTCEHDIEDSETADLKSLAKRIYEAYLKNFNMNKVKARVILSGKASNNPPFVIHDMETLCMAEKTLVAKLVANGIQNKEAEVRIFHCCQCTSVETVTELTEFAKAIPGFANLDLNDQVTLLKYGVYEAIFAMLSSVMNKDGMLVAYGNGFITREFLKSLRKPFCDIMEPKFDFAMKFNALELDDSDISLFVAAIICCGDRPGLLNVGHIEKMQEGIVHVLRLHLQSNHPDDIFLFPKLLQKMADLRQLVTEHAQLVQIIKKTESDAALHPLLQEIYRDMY
structure (smiles),measurement,setting,value
CC/C(=N\OC/C=C/Cl)C1=C(O)CC(C2CCOCC2)CC1=O (stereo unspecified),Potency,[1],inactive
same,outcome,[2],inactive
same,max response,[3],17.7%
same,Potency,[4],inactive
same,Potency,[5],inactive
same,Potency,[6],inactive
same,Potency,[7],inactive
same,outcome,[8],inactive
same,Potency,[9],inactive
same,Potency,[10],inactive
same,max response,[11],0.449%
same,max response,[12],3.36% (inactive)
same,activity change % (negative = inhibition),[13],-7.66% (inactive)
same,activation,[14],-3.67% (inactive)
same,activation,[15],-1.9% (inactive)
same,activation,[16],0.936% (inactive)
same,max response,[17],-0.709% (inactive)
same,Potency,[18],inactive
same,max response,[19],1.41% (inactive)
same,max response,[20],3.9% (inactive)
same,Potency,[21],inactive
same,outcome,[22],inactive
COP(=O)(NC(C)=O)SC (stereo unspecified),activation,[23],-2.58% (inactive)
same,outcome,[2],inactive
same,max response,[3],-7.01%
same,Potency,[4],inactive
same,Potency,[5],inactive
same,Potency,[7],inactive
same,outcome,[8],inactive
same,Potency,[9],inactive
same,Potency,[10],inactive
same,max response,[11],3.46%
same,max response,[12],-12.8% (inactive)
same,activity change % (negative = inhibition),[13],-13.5% (inactive)
same,Potency,[24],inactive
same,activation,[14],-0.529% (inactive)
same,activation,[16],-1.62% (inactive)
same,max response,[17],-0.657% (inactive)
same,Potency,[18],inactive
same,max response,[19],-8.51% (inactive)
same,max response,[20],-8.22% (inactive)
same,Potency,[21],inactive
same,max response,[25],-1.19% (inactive)
same,outcome,[22],inactive
CCC[CH2][Sn]1([CH2]CCC)[O]C(=O)C=CC(=O)[O]1,activation,[23],-4.93% (inactive)
same,Potency,[1],15.8 µM (active)
same,max response,[3],-94%
same,Potency,[4],5.01 µM (active)
same,Potency,[10],inactive
same,Potency,[24],2.17 µM (active)
same,activation,[15],-3.15% (inactive)
same,activation,[16],8.65% (inactive)
same,max response,[17],0.652% (inactive)
same,Potency,[18],13.7 µM (active)
same,Potency,[19],44.7 µM (active)
same,Potency,[20],39.8 µM (active)
same,Potency,[21],70.8 µM (active)
same,max response,[25],-13% (inactive)
same,outcome,[22],inactive
CCOP(=O)(OCC)Oc1nc(Cl)c(Cl)cc1Cl,activation,[23],-1.13% (inactive)
same,outcome,[8],inactive
same,activation,[14],-7.33% (inactive)
same,activation,[15],-2.7% (inactive)
same,activation,[16],3.16% (inactive)
same,max response,[17],-1.51% (inactive)
same,Potency,[18],inactive
same,max response,[19],6.34% (inactive)
same,max response,[20],-13.2% (inactive)
same,Potency,[21],inactive
same,max response,[25],2.55% (inactive)
same,outcome,[22],inactive
CCOP(=S)(OCC)OC(Cl)C(Cl)(Cl)Cl (stereo unspecified),activation,[23],11.6% (inactive)
same,Potency,[1],inactive
same,outcome,[2],inactive
same,Potency,[5],inactive
same,Potency,[6],inactive
same,Potency,[7],inactive
same,outcome,[8],inactive
same,Potency,[10],inactive
same,max response,[11],-12.5%
same,max response,[12],-15% (inactive)
same,activity change % (negative = inhibition),[13],7.52% (inactive)
same,activation,[14],-0.781% (inactive)
same,activation,[15],0.0553% (inactive)
same,activation,[16],0.044% (inactive)
same,Potency,[18],inactive
same,max response,[19],-3.95% (inactive)
same,max response,[20],-12.8% (inactive)
same,Potency,[21],inactive
same,max response,[25],0.487% (inactive)
same,outcome,[22],inactive
